Source: the supplement of paper PMC6555819

Tests used:
Assay in all cases: PBM binding z-score (relative to random genomic background probes); higher = stronger binding; sequences stand for … in GC…GCGATTGACAGCGTAGAATGAAGG
[1] = test system: RARb homodimer (NR concentration 270 nM)
Method in brief: (§1)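 Random background probes are the reference for binding z-scores. These scores derive from regression-normalized fluorescence on custom Agilent 4×180K protein-binding microarrays incubated 1 h with ligand-free nuclear receptor dimers. Binding was detected with antibodies against each partner (one per run).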

[2] = test system: RARg:RXRa (NR concentration 270 nM, RXRa partner concentration 90 nM)
Method in brief: as §1

[3] = test system: RARg homodimer (NR concentration 270 nM)
Method in brief: as §1

[4] = test system: RXRa DBDmut IVT, anti-RXR (DBD mutation: RXRa K156A/R161A, NR concentration 90 nM)
Method in brief: as §1

[5] = test system: RXRa homodimer (NR concentration 180 nM)
Method in brief: as §1

[6] = test system: THRa:RXRa (NR concentration 90 nM, RXRa partner concentration 90 nM)
Method in brief: as §1

[7] = test system: THRa homodimer (NR concentration 90 nM)
Method in brief: as §1

[8] = test system: VDR homodimer (NR concentration 270 nM)
Method in brief: as §1

Sequence	PBM binding z-score [1]	PBM binding z-score [2]	PBM binding z-score [3]	PBM binding z-score [4]	PBM binding z-score [5]	PBM binding z-score [6]	PBM binding z-score [7]	PBM binding z-score [8]
ATCTCTAGGTAACAAGTTCAGTCAAAGAGAGGAC	1.92	1.45	1.43	1.09	0.866	1.62	1.12	2.65
GATACAGGGTTAAGGCCAGAGTACGCGTATTGAT	1.34	1.7	1.1	-0.0819	1.76	2.05	0.861	1.02
ACTAGCAGGCCAAGGTTCACTCAAGATTAGTCCG	1.66	1.53	1.15	1.75	1.58	1.31	0.0178	3.42
TCATATAGGTAAATGCTAGGCGAAAGTCCGATCT	-0.15	0.217	0.256	1.43	0.556	0.231	0.0597	0.181
TCTAGTTGGTCACGGAGGTCACACATGACGGGTA	4.7	4.74	4.94	1.1	4.96	3.73	2.5	3.54
ACAGACAGGTGATGAAGGTAACCCAGGCTATCAT	0.672	0.398	0.392	-0.925	0.473	0.892	0.124	-0.253
TCAGACCGGTGAAGGTAACTCAGGTACGCAGTCG	0.271	0.022	-0.104	0.832	0.506	1.29	-0.0547	0.152
GCTAGCAGGCCATTTGGGTCACCCAATGACGGGC	2.08	1.52	1.58	-0.734	1.16	2.19	0.834	0.435
GCATATAGGTAATACAAGGTGAAAGCCCGATTGT	0.51	0.492	0.56	0.379	0.681	4.09	0.763	-0.285
TCGAGTAGGTTAGGGGGATTCAGAATGGCGTCGA	0.809	0.0898	0.376	0.668	0.485	0.871	1.01	0.42
CGAACTAGGTCAGAACAGGACAGGGAAGGATGAT	2.37	2.58	2.91	0.62	1.26	3.92	0.578	0.472
TCTGCTAGGTCAACGATGGTCAGATAATCTGCTA	3.47	3.89	5.5	0.978	3.11	3.17	0.478	-0.329
GCTGCTAGGTCGGGTTGGTCAGCTAACGGGTACG	0.957	0.215	0.167	-0.0966	0.0101	0.409	0.283	0.431
CCGACTGGGGCATAAGATTACCATAAGCCAGCCC	-0.156	-0.0949	0.359	-0.222	-0.0512	-0.577	-0.917	-0.442
GCTATTAGTTGAACGGGCAACCGAATGATTCTCG	-0.0848	-0.133	0.229	0.557	-0.15	-0.33	-0.617	-0.439
CAAACTAGGTCACCGGAAGCTCAAAGTCCGCATG	3.48	4.84	5.66	1.98	3.81	3.38	1.92	0.814
ACGAGCAGGCCAAGTTTGGGTCACTCAAACAAAG	2.28	2.29	1.45	-0.315	0.708	2.59	1.04	0.234

Sequence	PBM binding z-score [1]	PBM binding z-score [2]	PBM binding z-score [3]	PBM binding z-score [4]	PBM binding z-score [5]	PBM binding z-score [6]	PBM binding z-score [7]	PBM binding z-score [8]
CGTCCAAGGTCAGAGTGGTCAGTGAATGCCGAGT	3.83	4.78	5.48	2.94	3.42	3.59	1.9	2.23
TTACCAACGTGAGCTGAGGTCGTTGATCCAACTC	0.839	0.0093	-0.366	0.168	0.547	2.48	1.5	2.12
GCTATGAGTTGAAAGGGCAACCGAATGATTCTCG	2.14	2.06	1.7	1.93	2.78	1.17	-0.184	0.754
CTTACTGGGCCATCAGGTCATTGATATCAACGTT	2.78	2.32	2.54	0.956	1.33	3.24	3.08	1.94
ATATGTTGGTTACATCCGGGTCATTCAGGCTATG	2.54	1.79	1.29	0.674	2.18	3.16	2.45	2.26
CGTCAACGTTCAAGGTAACGTAACAGAAAGCAGC	0.184	0.115	0.672	0.181	0.245	1.48	0.849	-0.423
GCTGCTAGGTCAACTGATGGTCAGATAAAGCTCG	3.52	5.33	5.41	1.79	3.01	2.9	1.07	0.346
ATCTCTAGGTAACACTCAGTTCAGTGAAGAACGC	1.27	0.926	0.875	1.05	0.63	1.64	1.38	2.25
TCTTGTAGATCAGCAGGTTAAGACAGCTGGCCAA	0.0345	0.0307	-0.276	0.415	0.431	0.272	-0.416	-0.184
GCTTACGGCTCAAAGGTTATAGCATGAATAGAAT	1.05	1.29	0.586	0.213	1.93	1.21	-0.314	-0.204
CCTTACGGGTCAAGGGTATAGCACGGGTGGTACG	3.17	4.8	4.86	0.672	5.32	2.38	0.0653	0.904
CGTCAAAGTTCAACTAAGGTAACGTGAAGCACGC	4.14	6.07	6.8	4.62	5.49	5.14	1.68	3.84
TCTTGTAGATCAACAGGACGTTAAGAAAGATCGA	-0.694	0.531	0.151	0.714	0.45	0.0444	-0.626	-0.395
CGTCCAAGGTCAGGGTCAGTGAAAGAGACTCGAA	4.57	5.67	6.48	2.75	5.14	3.9	2.66	2.19
AGACTGAGGTTATTAAGATCAGGGAATTGCGGTC	0.996	1.13	0.72	1.53	1.54	1.91	0.441	0.749
ATATGTAGGTTACATCCGCGTCATTCAGGCTATG	0.571	0.929	1.09	0.366	0.901	0.526	0.124	0.163
CAAACTAGGTCACGAAAGGTAAAAGTCGAATGAC	3.34	5.16	5.56	2.02	4.2	4.18	1.49	0.85
